Common to all, as to assay: NCI-60 one-dose screen, 48 h (100 = growth as untreated, 0 = no growth, -100 = all killed)
Holding throughout (conditions): 10 µM unless noted

The test system of assay [1] is HCT-15 colon.
Assay [2] relates to HT29 colon.
Assay [3] concerns SNB-75 CNS.
In assay [4] the test system is SNB-19 CNS.
For assay [5], the system named is U251 CNS.
For assay [6], the system named is PC-3 prostate.
In assay [7] the test system is SK-MEL-5 melanoma.
For assay [8], the system named is UACC-62 melanoma.
For assay [9], the system named is LOX IMVI melanoma.
The test system of assay [10] is SK-MEL-28 melanoma.
Assay [11] deals with SK-MEL-2 melanoma.
Assay [12] concerns EKVX NSCLC.
In assay [13] the test system is SN12C renal.
Assay [14] has as its system UO-31 renal.
Assay [15] has as its system TK-10 renal.
Assay [16] has as its system ACHN renal.
In assay [17] the test system is CAKI-1 renal.
The test system of assay [18] is CCRF-CEM leukemia.
The subject of assay [19] is MOLT-4 leukemia.
Assay [20] concerns A498 renal.

The panel holds about 83,000 compounds, 20% with a hit somewhere; the sample as a whole holds those more often.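 Single-dose data. Exposure time 48 hours. Values below 10 considered active.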 Values without a mark were called inactive. Active and inactive are the calls of the source.

As to `O=c1c2ccccc2c2nccn2c2cc(Cl)ccc12`, the growth is 129% in assay [1]; 83.8% in [2]; 73.3% in [3]; 119% in [4]; 105% in assay [5]; 72.5% in assay [6]. Also, the growth was 72.6% in [7]; 129% in assay [8]; 95.4% in assay [9]; 96.8% in [10]; 81.5% in assay [11]; 83.2% in assay [12]. In addition, the growth is 112% in [13]; 70.7% in assay [14]; 137% in [15]; 138% in [16]; 75.2% in assay [17]; 34% in [18]. In addition, in [19], the growth is -54.9% (active).
For `C/C=C(/C(=C/C)c1ccc(O)cc1)c1ccc(O)cc1`, the growth in assay [1] was 31.7%; in [2], 38.6%; in assay [3], 9.32% (active); in assay [4], 34.6%; in assay [5], 32.8%; in assay [6] it was 46.2%. Besides, the growth in assay [7] was 5.64% (active); in assay [8], 31.2%; in assay [9], 39.1%; in [10], 52.4%; in assay [11] it was 44.9%; in assay [12] it was 35.7%. The growth in assay [13] was 42.8%; in [14] it was 38.1%; in assay [16] it was 38.4%; in assay [17], 42.1%; in assay [20], 31.4%; in assay [18], 17.1%. Further, the growth in assay [19] is 34%.
For `COc1ccc2c(c1)C(=Nc1cc(OC)c(OC)c(OC)c1)C(=O)N2`, the growth in assay [1] is 100%; in assay [2], 115%; in assay [3], 104%; in [4], 113%; in assay [5] it was 93%; in [6], 77.5%. Further, the growth is 114% in assay [7]; 88.8% in assay [8]; 81.6% in assay [9]; 90.2% in assay [10]; 76.8% in assay [11]; 97% in assay [12]. In addition, the growth in assay [13] was 97.3%; in [14], 46.9%; in assay [15], 136%; in assay [16], 88.5%; in assay [17] it was 122%; in [18], 81.1%. Besides, the growth in assay [19] is 104%.
For `c1ccc2nc(N/N=C3\CCCCC3C3CCCCC3)ccc2c1` (configuration not stated), the growth in [1] was 33.5%; in assay [2], 26.6%; in assay [3] it was 70.2%; in [4], 76%; in assay [5], 41.6%; in [6], 14%. The growth in assay [7] was 39.7%; in assay [8], 50.8%; in [9], 23.4%; in [10], 62.6%; in assay [11] it was 34.6%; in assay [12] it was 33.5%. The growth in assay [13] was 59.4%; in [14] it was 60.9%; in assay [15], 72.8%; in assay [16], 44.5%; in assay [17], 43.4%; in assay [18], 7.99% (active). In assay [19], the growth is 6.97% (active).
For the compound `O=C(c1ccc(N2CCOCC2)cc1[N+](=O)[O-])N1CCOCC1`, the growth is 96.2% in [1]; 90.5% in assay [2]; 31.8% in assay [3]; 96.9% in assay [4]; 105% in assay [5]; 93.6% in assay [6]. Besides, the growth was 136% in assay [7]; 97% in assay [8]; 98.3% in assay [9]; 96.9% in assay [10]; 17.9% in assay [11]; 18.9% in [12]. The growth in assay [13] is 145%; in assay [14], 99.4%; in assay [15], 116%; in assay [16] it was 100%; in assay [17] it was 20.1%; in assay [18] it was 104%. In addition, the growth in [19] was 116%.
`N#CSCC1CC(O)(c2ccccc2)C(c2ccccc2)C(c2ccc(Cl)cc2)O1` (configuration not stated): the growth in assay [1] is -64.6% (active); in assay [2] it was 1.18% (active); in assay [3] it was 37.5%; in [4] it was 36.6%; in assay [5], -31.1% (active); in assay [6] it was -6.02% (active). In addition, the growth in assay [7] is -87.4% (active); in assay [8], -90.5% (active); in assay [9], -97.4% (active); in assay [10], -84% (active); in [11] it was -42.7% (active); in [12], -40% (active). Besides, the growth in assay [13] is -91.9% (active); in [14], -93.1% (active); in assay [16], -71.6% (active); in [17], -67.1% (active); in [20], 6.8% (active); in assay [18] it was 10.2%. Further, the growth in assay [19] was -10% (active).
`CSc1nc(N)c2c(n1)N(C)C=NS2(=O)=O`: the growth in assay [1] is 103%; in assay [2], 124%; in assay [3], 93.3%; in assay [4] it was 107%; in [5], 103%; in [6], 94.7%. Moreover, the growth in assay [7] was 104%; in [8], 97.4%; in assay [9], 98.3%; in assay [10], 122%; in assay [11], 123%; in assay [12], 113%. The growth was 99.3% in assay [13]; 87.1% in assay [14]; 109% in [15]; 99% in [16]; 98.2% in assay [17]; 94.4% in assay [18]. Further, the growth in assay [19] is 107%.
On to `O=C1Nc2ccc(Cl)cc2[C@@](C#CC2CC2)(C(F)(F)F)O1`, for which the growth in assay [1] was 82.9%; in assay [2], 86.6%; in assay [3], 114%; in [4], 103%; in assay [5] it was 92%; in [6], 92.9%. The growth is 78% in [7]; 70% in assay [8]; 85.5% in assay [9]; 109% in assay [10]; 95.5% in [11]; 112% in assay [12]. In addition, the growth in assay [13] is 85.8%; in assay [14], 116%; in assay [15], 106%; in assay [16], 88.6%; in assay [17], 91.4%; in [18] it was 87.4%. The growth in [19] was 74.1%.
